In PubChem BioAssay (NCATS):
Results filed as inconclusive are left out. Activity calls are given as the source filed them. Unless noted, calls come from the whole dose curve.

System: not listed separately
Test: S16 Schwann cell PMP22 intronic element beta-lactamase assay (AID 624044); note: nearly all actives have a fitted effect of over 15% in size; note: potency is the fitted concentration of half-maximal effect;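 for ratio activity, negative = inhibition: 0% = DMSO and -100% = potassium clavulanate positive control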
Settings: S16 rat Schwann cells, PMP22 element beta-lactamase FRET, 24 h; series mostly up to 38.3 µM; ratio activity, negative = inhibition: at the top concentration
Summary of the method: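 Beta-lactamase reporter under a PMP22 intronic regulatory element in stable S16 rat Schwann cells; 24 h compound exposure. 460 nm blue signal normalized between DMSO (0%) and potassium clavulanate, with 535 nm FRET tracking viability; curves classed by r2 and response.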

| Compound | ratio activity, negative = inhibition | Potency |
| --- | --- | --- |
| CC(C)NC(C)Cc1ccc(I)cc1 (stereo not drawn) | -8.02% (inactive) | – |
| CC(=O)[O][Hg][c]1ccccc1 | – | 14.1 µM (active) |
| CC[N+]1(CCOC(=O)C(O)(c2ccccc2)c2ccccc2)CCCCC1 | -0.891% (inactive) | – |
| COC(=O)c1cncn1C(C)c1ccccc1 (stereo not drawn) | -1.9% (inactive) | – |
| CN(C)[C@@H]1C(=O)C(C(N)=O)=C(O)[C@@]2(O)C(=O)C3=C(O)c4c(O)cccc4[C@@](C)(O)[C@H]3[C@H](O)[C@@H]12 | -3.81% (inactive) | – |
| COC(=O)[C@@H](N)CCCN=C(N)N[N+](=O)[O-] | 8.49% (inactive) | – |
| CC(=O)OCC1=C(C(=O)O)N2C(=O)[C@@H](N)[C@@H]2SC1 | -2.36% [at 17.1 µM] (inactive) | – |
| C=CCN1CC[C@]23CCCCC2[C@H]1Cc1ccc(O)cc13 (stereo partly drawn) | 2.01% (inactive) | – |
| NC1=NC(=O)N2CC12 (stereo not drawn) | 7.03% (inactive) | – |
| CCCCCCCCCC(CC)c1ccc(S(=O)(=O)O)cc1 (stereo not drawn) | 1.24% (inactive) | – |
| NC(=O)CN1CC(O)CC1=O (stereo not drawn) | 0.0563% (inactive) | – |
| C#CC1(O)CCC2C3CCC4=CC(=O)CCC4(C)C3CCC21C (stereo not drawn) | -1.58% (inactive) | – |
| C[C@]12CCC(=O)C(O)=C1CC[C@@H]1[C@H]3CCC(=O)[C@@]3(C)CC[C@@H]12 | 2.41% (inactive) | – |
| CCCN1CCC[C@H](c2cccc(O)c2)C1 | -0.254% (inactive) | – |
| COC(C)(C)CCCC(C)C/C=C/C(C)=C/C(=O)OC(C)C (stereo not drawn) | -0.826% (inactive) | – |
| c1ccc(C2(c3ccccc3)CC2C2=NCCN2)cc1 (stereo not drawn) | 2.17% (inactive) | – |
| CN1C2CCC1CC(OC(=O)c1cc(Cl)cc(Cl)c1)C2 (stereo not drawn) | 1.39% (inactive) | – |

Molecular target: Glutaminase kidney isoform, mitochondrial (Homo sapiens) (UniProt O94925)
Sequence (O94925 whole entry, looked up, canonical isoform): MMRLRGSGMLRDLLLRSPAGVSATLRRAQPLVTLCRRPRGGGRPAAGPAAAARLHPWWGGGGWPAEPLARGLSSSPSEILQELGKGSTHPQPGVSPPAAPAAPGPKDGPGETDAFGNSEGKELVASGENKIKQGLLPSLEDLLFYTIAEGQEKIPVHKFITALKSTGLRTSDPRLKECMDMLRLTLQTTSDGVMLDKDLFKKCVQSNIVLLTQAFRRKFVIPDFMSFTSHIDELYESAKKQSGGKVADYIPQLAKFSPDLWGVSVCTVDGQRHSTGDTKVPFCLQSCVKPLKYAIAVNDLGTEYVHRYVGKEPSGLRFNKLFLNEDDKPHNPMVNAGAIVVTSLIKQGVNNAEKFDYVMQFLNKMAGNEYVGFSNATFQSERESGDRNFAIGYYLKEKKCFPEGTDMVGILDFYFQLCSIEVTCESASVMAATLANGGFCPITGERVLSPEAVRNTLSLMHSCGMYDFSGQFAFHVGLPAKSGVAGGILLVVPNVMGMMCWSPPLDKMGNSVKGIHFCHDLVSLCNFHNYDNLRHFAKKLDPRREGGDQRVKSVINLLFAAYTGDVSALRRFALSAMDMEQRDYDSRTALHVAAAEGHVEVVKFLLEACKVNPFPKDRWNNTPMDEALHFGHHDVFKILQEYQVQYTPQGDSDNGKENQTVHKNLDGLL
Test: qHTS for Inhibitors of Glutaminase (GLS): LOPAC Validation (AID 624146; active = well fitted inhibition curve with a large enough effect;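 note: glutamate product detected by oxidase and peroxidase coupled Amplex red fluorescence gain; % is set by controls: 0 for no effect and ±100 for the full control effect; nearly all actives have a fitted effect of over 60% in size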)
Settings: glutaminase enzyme activity inhibition; series mostly up to 46.1 µM; activity change, negative = inhibition: at the top concentration
Summary of the method: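 hKGA; 45 mM KH2PO4 pH 8.2 + 0.02% Tween-20; cpd via pin tool; 1 mM Gln soln; GluOx/HRP/Amplex Red; RT 30 min; fluor. t0 & final.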

| Compound | activity change, negative = inhibition |
| --- | --- |
| CC(C)NC(C)Cc1ccc(I)cc1 (stereo not drawn) | -3.65% (inactive) |
| C[C@@H]1O[C@H](C[N+](C)(C)C)C[C@H]1O | -14.5% (inactive) |
| CC(=O)[C@H]1CCC2C3CC[C@H]4C[C@H](O)CC[C@]4(C)C3CC[C@@]21C (stereo partly drawn) | -11.4% (inactive) |
| NC1CC1c1ccccc1 (stereo not drawn) | -19.1% (inactive) |
| COC(=O)[C@@H](N)CCCN=C(N)N[N+](=O)[O-] | -7.95% (inactive) |
| CCCCc1ccc(C(=O)O)nc1 | -17.7% (inactive) |
| C=CCN1CC[C@]23CCCCC2[C@H]1Cc1ccc(O)cc13 (stereo partly drawn) | 192% (inactive) |
| CCCN(CCC)C1CCc2ccc(O)cc2C1 (stereo not drawn) | -9.82% (inactive) |
| S=C(NC1CCCCC1)N1CCC(c2cnc[nH]2)CC1 | -11.2% (inactive) |
| CCCN(CCC)[C@@H]1CCc2ccc(O)cc2C1 | -3.64% (inactive) |
| NC(=O)CN1CC(O)CC1=O (stereo not drawn) | -1.61% (inactive) |
| CS(=N)(=O)CC[C@H](N)C(=O)O (stereo partly drawn) | -3.7% (inactive) |
| CCCN1CCC[C@H](c2cccc(O)c2)C1 | 37.6% (inactive) |
| c1ccc(C2(c3ccccc3)CC2C2=NCCN2)cc1 (stereo not drawn) | 32.6% (inactive) |
| CN1C2CCC1CC(OC(=O)c1cc(Cl)cc(Cl)c1)C2 (stereo not drawn) | -10.8% (inactive) |
| NCCc1c[nH]c2ccccc12 | -2.09% (inactive) |
